Out of some 410,000 compounds screened, about 7,200 (1.8%) were called active. A call without a number means that no potency is given here. Roughly 7% stayed inconclusive and do not appear here. The sample holds actives, similar compounds and a random draw of the others, so the mix is not that of the screen. A number with no mark means an inactive call. Calls follow the shape of the dose curve; as a rule, active = well fitted activation curve with a large enough effect; inconclusive = small, poorly fitted or top-dose-only effect, or another doubt; inactive = no such curve, though single readings can be large or run the other way.
Potency is read from the fitted curve at half-maximal effect.

The nature of the experiment: qHTS of TDP-43 Inhibitors. Also: nearly all actives have a fitted effect of over 50% in size. The note with it: TDP-43 expressing yeast growth rescue, BacTiter-Glo, 24 h; series mostly up to 46.1 µM. The source says:
The goal of this project is to identify new chemical probes capable of reversing the toxicity associated with TDP-43 which is associated with frontotemporal lobar degeneration and amyotrophic lateral sclerosis. These compounds will provide a complementary approach to deciphering the tangled mechanisms of toxicity and protection that we have uncovered through genome-wide genetic screens and are beginning to uncover in a large-scale proteomics analysis with mass spectroscopy.
To this end, a miniaturized assay was developed to be screened against the Molecular Libraries Small Molecule Repository (MLSMR) to discover TDP-43 inhibitors. Please note that in the set-up this yeast-based assay compounds that inhibit as TDP-43, have a read-out as activators.
NIH Chemical Genomics Center [NCGC]
NIH Molecular Libraries Probe Centers Network [MLPCN]
Assay Submitter (PI): Susan Lindquist, Whitehead Institute/MIT
Dispense 2.5 microL yeast galactose medium per 1536-well plate, pin compound, dispense 2.5 microL TDP-43 expressing yeast in galactose medium at OD600=0.02 (pregrown in raffinose medium to mid-log phase) per well, incubate for 24 hr at 30 deg C, and cell growth will be measured using 5 microL of Bactiter/Glo reagent to entire plate and read using Luminescence Protocol in ViewLux.
Turning to `CCc1ccc(NC(=O)CCS(=O)(=O)c2cc3c(cc2Cl)NC(=O)CO3)cc1`, the Potency result is “inactive”. The same measure, in the same setting: the value for `Cc1ccc(C(C)C)c(OCCSc2nc3ccccc3n2CC(=O)O)c1` was “inactive”; that for `CN(Cc1ccccc1)S(=O)(=O)c1ccc(F)c(C(=O)Nc2cccc(Cl)c2Cl)c1` was “inactive”; that for `CCC(=O)N1CCc2cc(CNS(=O)(=O)c3ccc(Br)s3)ccc21` was 11.2 µM (active). Regarding `Cc1sc2ncnc(N3CCC(C(=O)Nc4ccc(F)cc4Cl)CC3)c2c1C`, the Potency is 15.8 µM (active). For `CCOc1ccc(CCNC(=O)c2ccc3c(c2)sc2nc(-c4ccc(F)cc4)cn23)cc1OCC`, the Potency entry is “inactive”. Same read-out and setting: then `O=S1(=O)CC(N2CCC(Cc3ccccc3)CC2)CN1Cc1ccccc1` (centres undefined), with “inactive”; and `Cc1c(-c2nc(-c3ccc4c(c3)OCO4)no2)nnn1-c1ccc(Br)cc1F`, with “inactive”. On the same count and under the same terms, then `CCn1nccc1C(=O)Nc1ccc(Cl)c(Cl)c1`, with 17.8 µM (active); and `Cc1ccc(C(=O)Nc2nnc(C3=COCCO3)o2)cc1C`, with “inactive”. Turning to `CCCn1c2ccccc2c2cnn(CC(=O)N3CCCC(C(=O)OCC)C3)c(=O)c21` (centres undefined), the Potency result was “inactive”. On the same count and under the same terms, then `CCCn1c(C(C)Nc2nc(-c3ccc(C)cc3)cs2)nc2cc(Cl)c(N3CCCCC3)cc21` (centres undefined), with “inactive”; and `COc1ccc(-c2ccc(C(=O)NC(C)C)c3occc23)c(C)c1`, with 28.2 µM (active).

Take `Cc1cccc(NC(=O)Cn2cc(S(=O)(=O)Cc3ccccc3Cl)c3ccccc32)c1`: the Potency result is “inactive”. Same read-out and setting: the value for `O=C(CSc1ccc2nnc(-c3ccccc3)n2n1)N1CCCc2ccccc21` was “inactive”; that for `CCOc1ccc(S(=O)(=O)N2CCN(C(=S)NCC3CCCO3)CC2)cc1` (centres undefined) was “inactive”. Consider `N/C(Cc1ccc([N+](=O)[O-])cc1)=N\OC(=O)C1CCCCC1`, for which the Potency is 20 µM (active). `CC(C)(C)c1ccc(C(=O)Nc2ccc3c(c2)CCCN3C(=O)c2cccs2)cc1`: the growth rescue (activation) was 18.3% [at 9.22 µM]. With `COCCN(Cc1ccco1)C(=O)Cn1ncc2c([nH]c3ccccc32)c1=O`, the Potency result was “inactive”. On the same count and under the same terms, the value for `COc1ccc(Nc2ncc(C(=O)N3CCN(c4ccccc4OC)CC3)c3ccccc23)cc1` was “inactive”. Same read-out and setting: then `CC(Nc1ccc(-c2nc(-c3ccco3)no2)cc1[N+](=O)[O-])c1ccccc1` (centres undefined), with “inactive”; and `COc1c(Cl)cc(Cl)cc1C(=O)Nc1cccc2cccnc12`, with “inactive”; and `O=C(O)c1ccccc1CSc1nc2ccccc2s1`, with 12.6 µM (active).

Turning to `Clc1cccc(-c2nc(NCC3CCCO3)c3ccccc3n2)c1` (centres undefined), the Potency is 12.6 µM (active). In the case of `O=C(Nc1cccc2cccnc12)c1cccc2c(Br)cccc12`, the Potency result was “inactive”. Same read-out and setting: the value for `Cc1c(NC(=O)Cc2ccccc2)cccc1-c1nc2cccnc2s1` was “inactive”. On to `COc1ccc(C(=O)NC2CCCc3c2cnn3-c2cccc(C)c2C)c(OC)n1` (centres undefined), for which the Potency was 15.8 µM (active). Same read-out and setting: then `CC(=O)c1c(C)n(S(=O)(=O)c2ccc(Cl)cc2)c2ccc(NS(=O)(=O)c3ccc(Cl)cc3)cc12`, with “inactive”; and `O=C(Cn1c(=O)n(Cc2cccs2)c(=O)c2cccnc21)Nc1ccc(F)cc1`, with “inactive”; and `COc1ccc(N2CCN(c3cc(C)nc4nncn34)CC2)cc1`, with “inactive”. Same read-out and setting: the value for `CCc1ccc(NC(=O)c2cc3c(=O)n(Cc4cccnc4)ccc3nc2C)cc1` was “inactive”; that for `COc1cc(OC)cc(C(=O)Nc2cc3nn(-c4ccccc4)nc3cc2Cl)c1` was “inactive”. The same measure, in the same setting: the value for `N/C(=N\OC(=O)N1c2ccccc2Sc2ccccc21)c1ccc(Br)cc1` was “inactive”; that for `COc1ccc(-c2cn3c(n2)sc2cc(C(=O)Nc4ccccc4F)ccc23)cc1` was “inactive”; that for `O=C(COc1ccc(Cl)cc1)NCCSc1ccccc1` was 17.8 µM (active). `Cc1ccc(Cl)cc1NC(=O)CCS(=O)(=O)c1ccc(Br)s1`: the Potency entry was “inactive”.

As for `COc1ccccc1CNCc1ccc(C(=O)O)s1`, the Potency result is “inactive”. Still for that read-out and setting: the value for `Cc1nn(C(=O)c2c(F)cccc2F)c(C)c1S(=O)(=O)N1CCOCC1` was “inactive”; that for `CCOc1ccc(CNC(=O)C2CCN(c3nnc(-n4cccc4CNc4ccc(C)cc4)s3)CC2)cc1OC` was “inactive”. Still for that read-out and setting: then `CCOC(=O)CSc1nc2ccc(C)cc2n2cnnc12`, with “inactive”; and `Cn1nnnc1SCCNCc1ccc(Cl)c(Cl)c1`, with “inactive”. The same measure, in the same setting: the value for `Cc1ccccc1-n1c(=O)c2ccccc2n(Cc2ccc(F)cc2)c1=O` was “inactive”; that for `Cc1cccc(C)c1NC(=O)C(Cl)C(=O)c1ccccc1` (centres undefined) was 3.98 µM (active); that for `CCOc1ccccc1CNCc1c(C(=O)O)c(C)n(Cc2ccc(C)cc2)c1C` was “inactive”.

With `COc1ccc(CCNc2nc(-c3ccc(F)cc3)cc(C(F)(F)F)n2)cc1OC`, the Potency result is “inactive”. With `CCOC(=O)/C(=C\c1ccc([N+](=O)[O-])cc1)C(=O)c1cc(C(C)=O)c(Nc2ccccc2)s1`, the Potency entry is “inactive”.

`COc1cccc(CC(=O)N2CCCC(CCC(=O)N3CCN(c4ccccn4)CC3)C2)c1` (centres undefined): the growth rescue (activation) is 10.6% [at 9.22 µM].

On to `O=C(NNC1CC(=O)N(c2cccc(Cl)c2)C1=O)c1cccnc1` (centres undefined), for which the Potency result is “inactive”. On the same count and under the same terms, the value for `CCOc1ccc(NC(=O)C(CC(C)C)N2Cc3ccccc3C2=O)cc1` (centres undefined) was “inactive”; that for `COc1ccc(OCCn2cc(C(=O)C3CCCCC3)c3ccccc32)cc1` was “inactive”; that for `O=C(NCc1ccccc1)c1cc(-c2cccc(Cl)c2)on1` was “inactive”. The same measure, in the same setting: the value for `CS(=O)(=O)N(CC(=O)N1CCN(c2cccc(Cl)c2)CC1)c1ccccc1` was “inactive”; that for `O=C(COC(=O)c1ccccc1Br)Nc1nnc(-c2ccccc2)o1` was 22.4 µM (active). On the same count and under the same terms, then `Cc1cc(Nc2ccc(C)c(C)c2)n2ncnc2n1`, with “inactive”; and `Cc1cccc(NC(=O)N2CCN(C)c3ncccc32)c1C`, with “inactive”; and `CCOc1cccc2c1N[C@@H](c1ccc(C(=O)O)cc1)[C@H]1CC=C[C@@H]21`, with “inactive”.

With `CCN(CC)C(=O)CSc1nc2ccsc2c(=O)n1Cc1ccccc1Cl`, the Potency result was “inactive”.

For the compound `CN(C)c1ccc(C(CNS(=O)(=O)c2cc(F)ccc2F)N2CCOCC2)cc1` (centres undefined), the Potency result was “inactive”.

As for `CCc1ccc2oc(-c3ccc(C)c(NC(=O)/C=C/c4ccco4)c3)nc2c1`, the Potency result was “inactive”.

These data come from PubChem BioAssay AID652104 (National Center for Advancing Translational Sciences (NCATS), 2013).
